These results are taken from PubChem BioAssay.

The subject of assay [1] is Plasmodium falciparum Sir2 (PF13_0152, Sir2A). The assay can be described thus: Plasmodium falciparum Sir2A binding compounds – biochemical, small-molecule microarray, 635 nm fluorescence, primary screen (AID 1098).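 Note: score merges spot fluorescence intensity with its signal-to-noise ratio.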 To be noted: fluorescence 635 nm, higher = more signal.
The nature of assay [2]: probe aDKK1 binding to arrayed compounds – biochemical, biotinylated probe, 635/667 nm fluorescence, primary screen (AID 1099).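 Note: score merges 667nm spot fluorescence with signal to noise across triplicate slides.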 To be noted: small-molecule microarray, higher = more signal.
Assay [3] in a line: probe aCHRDL2 binding to arrayed compounds – biochemical, biotinylated probe, 635/667 nm fluorescence, primary screen (AID 1100). To be noted: small-molecule microarray, higher = more signal.
The nature of assay [4]: change in splice reporter luminescence, either direction, cell-based, HEK293, spliceosome inhibition project, primary screen (AID 1101).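 Note: HEK293 cells carrying a splicing-competent luciferase reporter gene; test concentration not given here.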 To be noted: HEK293 splicing luciferase reporter, 24 h, higher = more signal, called active from +8 up or from −8 down.
For assay [5], the target named is Fibroblast growth factor 10 (Homo sapiens) (UniProt O15520). The assay can be described thus: compounds binding fibroblast growth factor 10 – biochemical, small-molecule microarray, 635 nm fluorescence, primary screen (AID 1102). To be noted: FGF10 binding, fluorescence 635 nm, higher = more signal.
Chain of Fibroblast growth factor 10 (Homo sapiens) (O15520 whole entry, looked up): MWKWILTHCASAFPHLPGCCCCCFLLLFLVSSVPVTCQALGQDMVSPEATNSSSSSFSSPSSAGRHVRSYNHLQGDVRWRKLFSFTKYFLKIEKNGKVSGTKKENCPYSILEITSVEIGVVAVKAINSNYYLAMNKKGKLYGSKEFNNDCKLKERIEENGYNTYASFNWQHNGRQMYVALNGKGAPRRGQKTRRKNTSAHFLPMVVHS
Assay [6] deals with glycogen synthase kinase-3 (GSK3A per assay name; protocol says GSK3B). Kind of assay: compounds binding glycogen synthase kinase-3 – biochemical, small-molecule microarray, 635 nm fluorescence, GSK3A, primary screen (AID 1103). Note: the record names both GSK3A and GSK3B. To be noted: fluorescence 635 nm, higher = more signal.
Assay [7] concerns the target Epidermal growth factor receptor (Homo sapiens) (UniProt P00533). Kind of assay: compounds binding epidermal growth factor receptor – biochemical, small-molecule microarray, 635 nm fluorescence, primary screen (AID 1104).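 Note: score merges 667 nm emission intensity with spot signal to noise over triplicate slides.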 To be noted: EGFR binding, higher = more signal.
The target in assay [8] is Follistatin-related protein 3 (Homo sapiens) (UniProt O95633). Kind of assay: compounds binding follistatin-related protein 3 – biochemical, small-molecule microarray, 635 nm fluorescence, primary screen (AID 1105).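 Note: score merges emission near 667 nm and signal to noise per printed spot across three slides.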 To be noted: FSTL3 binding, higher = more signal.
Chain of Follistatin-related protein 3 (Homo sapiens) (O95633 whole entry, looked up): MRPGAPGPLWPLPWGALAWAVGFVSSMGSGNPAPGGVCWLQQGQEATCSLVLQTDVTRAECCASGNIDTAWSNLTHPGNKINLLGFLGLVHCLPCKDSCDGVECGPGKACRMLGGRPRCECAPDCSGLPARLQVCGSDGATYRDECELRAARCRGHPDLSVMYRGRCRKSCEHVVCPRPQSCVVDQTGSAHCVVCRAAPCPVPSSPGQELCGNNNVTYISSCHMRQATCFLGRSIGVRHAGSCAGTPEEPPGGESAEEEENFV
The target in assay [9] is Dickkopf-related protein 1 (Homo sapiens) (UniProt O94907). Kind of assay: small molecules binding DKK1 protein – biochemical, small-molecule microarray, 635 nm fluorescence scan, primary screen (AID 1106).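 Note: score merges emission near 667 nm with signal to noise over three replicate slides.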 To be noted: higher = more signal.
Chain of Dickkopf-related protein 1 (Homo sapiens) (O94907 whole entry, looked up): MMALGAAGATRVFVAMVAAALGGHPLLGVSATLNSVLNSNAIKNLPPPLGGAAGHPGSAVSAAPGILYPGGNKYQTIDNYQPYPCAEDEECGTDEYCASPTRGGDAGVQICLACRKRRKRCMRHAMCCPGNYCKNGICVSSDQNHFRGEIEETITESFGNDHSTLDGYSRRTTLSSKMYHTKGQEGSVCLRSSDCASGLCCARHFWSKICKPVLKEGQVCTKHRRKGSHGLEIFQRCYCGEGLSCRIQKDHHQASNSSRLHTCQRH
Assay [10] deals with Inhibin beta A chain (activin A). Kind of assay: small molecules binding activin A – biochemical, small-molecule microarray, 635 nm fluorescence scan, primary screen (AID 1107).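 Note: mouse activin A protein probed at 4.33 µg/mL on printed slides; score merges bound-protein fluorescence near 667 nm with spot signal-to-noise.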 To be noted: INHBA, higher = more signal.
The test system of assay [11] is Human papillomavirus type 1a protein E7 (residues 44-93). The assay can be described thus: small molecules binding HPV E7 44-93 – biochemical, small-molecule microarray, residues 44-93, 635 nm fluorescence, primary screen (AID 1108).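 Note: E7 fragment applied at 1 µg/mL in TBST for 1 h at 4 C; score combines spot fluorescence with its signal to noise ratio.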 To be noted: fluorescence 635 nm, higher = more signal.
Assay [12] in a line: hepatitis C replication reporter changes, two-sided – Huh7 cells, luciferase reporter, HCV replication inhibitor project, primary screen (AID 1109).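 Note: huh7 hepatoma cells harbouring a luciferase neomycin HCV replicon reporter; luciferase luminescence as measure of HCV replicon replication; test concentration not given here.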 To be noted: Huh7 HCV replicon luciferase reporter, 48 h; higher = more signal. For orientation: Reporter assays use an easily measured gene product as a stand-in for the process of interest.
Assay [13] addresses Left-right determination factor 2 (Homo sapiens) (UniProt O00292). Kind of assay: small molecules binding LEFTY2 protein – biochemical, small-molecule microarray, 635 nm fluorescence scan, primary screen (AID 1110). To be noted: higher = more signal.
The target in assay [14] is Calmodulin-1 (Homo sapiens) (UniProt P0DP23). Kind of assay: small molecules binding calmodulin-1 with EGTA – biochemical, small-molecule microarray, Cy5-labelled CALM1, profiling panel (AID 1111).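 Note: labelled calmodulin applied in Tris saline Tween buffer holding calcium plus EGTA and DTT.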 To be noted: Cy5-CALM1 binding fluorescence, higher = more signal.
Assay [15] shares this target. Kind of assay: small molecules binding Ca-loaded calmodulin-1 – biochemical, small-molecule microarray, Cy5-labelled CALM1, plus calcium, artefact control for SMM control-protein annotation, profiling panel (AID 1112).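 Note: score merges spot fluorescence with signal to noise from triplicate slides.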 To be noted: Cy5-CALM1 binding fluorescence, higher = more signal.
Assay [16] in a line: probe aWnt5a binding to arrayed compounds – biochemical, biotinylated probe, 635/667 nm fluorescence, primary screen (AID 1113).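 Note: score merges 667 nm fluorescence intensity with signal-to-noise per printed feature.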 To be noted: small-molecule microarray, higher = more signal.
The nature of assay [17]: probe aShh binding to arrayed compounds – biochemical, biotinylated probe, 635/667 nm fluorescence, primary screen (AID 1114).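 Note: probe is biotin-labelled aShh protein from a stem cell growth factor screen; measures binding of labelled protein to compounds printed on the slide; score merges feature fluorescence at 667 nm with signal-to-noise.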 To be noted: small-molecule microarray, higher = more signal.
The nature of assay [18]: probe aNog binding to arrayed compounds – biochemical, biotinylated probe, 635/667 nm fluorescence, primary screen (AID 1115).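 Note: probe is biotinylated aNog protein used at 0.15 µg/mL for 1 h at 4 C; z-score combines 667 nm fluorescence of each spot with its signal to noise.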 To be noted: small-molecule microarray, higher = more signal.
The target of assay [19] is Torsin-1A-interacting protein 1 (Homo sapiens) (UniProt Q5JTV8). Kind of assay: compound microarray binding of lysate hLAP1 – cell lysate, small-molecule microarray, COS7 lysate, 635/667 nm fluorescence, primary screen (AID 1116). To be noted: 635 nm fluorescence, higher = more signal.
Chain of Torsin-1A-interacting protein 1 (Homo sapiens) (Q5JTV8 whole entry, looked up): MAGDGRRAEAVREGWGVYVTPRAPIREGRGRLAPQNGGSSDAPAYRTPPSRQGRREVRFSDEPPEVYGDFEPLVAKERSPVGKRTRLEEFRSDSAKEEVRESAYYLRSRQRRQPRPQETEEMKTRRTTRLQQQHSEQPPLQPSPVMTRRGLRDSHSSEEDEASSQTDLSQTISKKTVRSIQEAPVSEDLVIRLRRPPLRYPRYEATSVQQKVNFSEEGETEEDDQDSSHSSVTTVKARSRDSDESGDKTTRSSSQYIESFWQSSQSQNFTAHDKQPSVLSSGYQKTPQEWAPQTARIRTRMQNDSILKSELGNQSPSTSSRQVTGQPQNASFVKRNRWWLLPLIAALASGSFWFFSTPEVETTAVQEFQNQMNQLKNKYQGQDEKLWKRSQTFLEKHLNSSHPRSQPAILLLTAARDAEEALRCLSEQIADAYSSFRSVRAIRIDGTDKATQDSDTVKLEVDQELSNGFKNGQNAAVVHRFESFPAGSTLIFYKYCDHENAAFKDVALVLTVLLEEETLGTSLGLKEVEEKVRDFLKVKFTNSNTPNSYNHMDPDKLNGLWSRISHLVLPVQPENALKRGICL
For assay [20], the target named is Alpha-bungarotoxin (Bungarus multicinctus) (UniProt P60615). Kind of assay: compounds binding labelled alpha-BTX control protein – biochemical, small-molecule microarray, Alexa647 label, 635/667 nm fluorescence, artefact control for SMM control protein annotation, profiling panel (AID 1117). To be noted: alpha-BTX-A647 binding fluorescence, higher = more signal.
Chain of Alpha-bungarotoxin (Bungarus multicinctus) (P60615 whole entry, looked up): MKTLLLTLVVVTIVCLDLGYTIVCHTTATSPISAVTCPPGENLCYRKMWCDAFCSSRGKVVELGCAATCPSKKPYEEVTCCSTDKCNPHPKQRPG

Molecules are shown by their SMILES. Calls of active or inactive are those of the source.

Chain of Epidermal growth factor receptor (Homo sapiens) (P00533 whole entry, looked up): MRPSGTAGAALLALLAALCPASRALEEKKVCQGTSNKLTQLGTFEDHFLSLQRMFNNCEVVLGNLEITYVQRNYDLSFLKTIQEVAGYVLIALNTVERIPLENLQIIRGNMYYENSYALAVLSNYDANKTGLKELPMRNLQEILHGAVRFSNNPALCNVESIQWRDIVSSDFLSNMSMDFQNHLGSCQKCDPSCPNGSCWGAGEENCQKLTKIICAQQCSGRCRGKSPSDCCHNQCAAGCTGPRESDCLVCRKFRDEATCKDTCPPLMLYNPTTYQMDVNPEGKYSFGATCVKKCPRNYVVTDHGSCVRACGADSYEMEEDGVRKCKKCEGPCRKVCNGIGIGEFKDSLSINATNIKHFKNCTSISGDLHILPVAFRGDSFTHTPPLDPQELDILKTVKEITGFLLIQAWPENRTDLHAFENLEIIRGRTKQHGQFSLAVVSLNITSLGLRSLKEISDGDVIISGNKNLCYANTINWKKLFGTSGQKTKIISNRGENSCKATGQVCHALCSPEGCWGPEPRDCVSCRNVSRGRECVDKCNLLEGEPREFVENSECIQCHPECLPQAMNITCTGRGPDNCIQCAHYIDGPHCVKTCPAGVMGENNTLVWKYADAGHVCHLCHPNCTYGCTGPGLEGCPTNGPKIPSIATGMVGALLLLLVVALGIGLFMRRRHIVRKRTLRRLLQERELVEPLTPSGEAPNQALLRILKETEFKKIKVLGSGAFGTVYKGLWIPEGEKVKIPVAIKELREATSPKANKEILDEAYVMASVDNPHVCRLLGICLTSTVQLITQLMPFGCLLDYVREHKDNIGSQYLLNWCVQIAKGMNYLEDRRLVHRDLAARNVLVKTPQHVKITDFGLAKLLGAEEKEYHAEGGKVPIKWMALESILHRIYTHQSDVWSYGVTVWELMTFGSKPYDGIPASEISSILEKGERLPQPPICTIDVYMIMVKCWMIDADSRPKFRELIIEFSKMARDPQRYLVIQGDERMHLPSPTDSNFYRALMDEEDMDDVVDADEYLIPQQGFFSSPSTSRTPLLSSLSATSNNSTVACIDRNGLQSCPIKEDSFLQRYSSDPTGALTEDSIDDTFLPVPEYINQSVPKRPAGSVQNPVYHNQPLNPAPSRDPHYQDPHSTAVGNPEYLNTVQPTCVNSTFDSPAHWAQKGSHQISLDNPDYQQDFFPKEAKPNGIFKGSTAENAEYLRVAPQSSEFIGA
Chain of Left-right determination factor 2 (Homo sapiens) (O00292 whole entry, looked up): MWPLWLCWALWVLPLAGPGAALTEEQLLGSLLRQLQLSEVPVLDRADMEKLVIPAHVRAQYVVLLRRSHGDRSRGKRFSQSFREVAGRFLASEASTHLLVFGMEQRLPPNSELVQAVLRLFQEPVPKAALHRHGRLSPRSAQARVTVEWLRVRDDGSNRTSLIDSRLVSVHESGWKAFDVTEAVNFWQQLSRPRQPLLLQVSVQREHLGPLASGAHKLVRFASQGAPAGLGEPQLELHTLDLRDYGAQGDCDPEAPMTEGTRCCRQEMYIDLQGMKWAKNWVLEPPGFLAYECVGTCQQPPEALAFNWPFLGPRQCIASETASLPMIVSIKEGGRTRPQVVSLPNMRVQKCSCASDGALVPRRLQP

For `CO[C@H]1O[C@H](CO)[C@@H](OC(=O)Nc2ccccc2)[C@H](OC(=O)Nc2ccc3c(c2)OCO3)[C@@H]1OC(=O)Nc1ccc2c(c1)OCO2`, the composite z-score in assay [1] is 1.51; in [2], 0.355; in assay [3], 0.749; in [5] it was 0.183; in assay [6] it was 1.19; in assay [7] it was -0.374. For the same compound, the composite z-score is 0.558 in assay [8]; 0.355 in assay [9]; 0.794 in assay [10]; 1.32 in assay [11]; -0.244 in [13]; 1.92 in [14]. Moreover, the composite z-score was -0.819 in [15]; -0.0944 in assay [16]; 0.151 in [17]; 0.038 in assay [18]; 1.99 in assay [19]; 0.361 in [20]. The results for the z-score in assay [4] and in [12] were -0.368 (inactive) and -0.245, respectively.

In the case of `C=C(COC)/C(=C/C[C@@H](OC(=O)c1ccncc1)c1ccc(OCCO)cc1)c1cc(C(=O)OC)ccc1OC`, the composite z-score in assay [1] amounted to 1.3; in assay [2] it was 0.318; in assay [3], 0.421; in assay [5], 0.635; in [6], 1.25; in assay [7], 0.16. In addition, the composite z-score is 0.461 in assay [8]; 0.214 in [9]; 0.147 in assay [10]; 0.355 in assay [11]; -0.428 in assay [13]; 0.947 in assay [14]. Further, the composite z-score in [15] was -0.777; in assay [16], -0.175; in assay [17], -0.0146; in assay [18] it was 0.475; in assay [19], 1.45; in assay [20], 2.04. For the same compound, the z-score in assay [4] is -1.43 (inactive); in assay [12] it was -1.63.

As to `COC(=O)C1=C(C)N(Cc2ccccc2)c2c(C(=O)OC)c(C(=O)OC)c(C(=O)OC)c(=O)n2[C@@H]1c1ccccc1`, the composite z-score in assay [1] is 0.119; in assay [2] it was -0.056; in [3] it was -0.32; in assay [5] it was 0.583; in assay [6], 0.37; in [7], 0.12. Besides, the composite z-score was 0.287 in [8]; 0.436 in assay [9]; 0.16 in assay [10]; -0.316 in assay [11]; 0.431 in assay [13]; 1.61 in assay [14]. Further, the composite z-score in assay [15] is 0.141; in [16] it was -0.0806; in assay [17], -0.221; in assay [18], -0.0286; in assay [19] it was 0.812; in assay [20], 0.732. Also, the z-score in [4] is -0.449 (inactive); in [12], 0.0883.

`CCC(=O)[C@]12O[C@@]3([C@@H]4C(=O)OCC[C@@H]41)N(CC)C(C)=C(C(=O)OC)[C@@H](c1ccccc1)N3C2=O`: the composite z-score in assay [1] was -0.155; in assay [2] it was -0.41; in [3], -0.87; in [5] it was 0.162; in assay [6], 0.0495; in assay [7], 0.0064. Besides, the composite z-score in assay [8] was 0.599; in assay [9] it was 0.817; in assay [10] it was 1.7; in assay [11] it was -0.933; in assay [13], 0.594; in [14], -0.42. Moreover, the composite z-score in assay [15] is -0.382; in assay [16], -0.147; in assay [17] it was 0.227; in [18] it was -0.131; in assay [19] it was -0.303; in assay [20], 0.175. The figures for the z-score in [4] and in assay [12] were -1.9 (inactive) and -0.206, respectively.

Take `COc1ccc([Si](C)(C)[C@H]2[C@H](CC(=O)N(CCO)Cc3ccccc3)O[C@@]3(C(=O)N(C)c4ccccc43)[C@@H]2C)cc1`: the composite z-score in assay [1] is 0.624; in assay [2] it was -0.29; in assay [3], -0.519; in assay [5] it was 1.19; in [6] it was 0.25; in assay [7] it was 0.631. Moreover, the composite z-score is 0.996 in assay [8]; 1.05 in assay [9]; 0.92 in assay [10]; 1.3 in assay [11]; 0.664 in [13]; -0.416 in assay [14]. Besides, the composite z-score in [15] was -0.398; in [16] it was -0.0182; in assay [17], -0.141; in [18] it was -0.52; in assay [19] it was 0.188; in assay [20], 0.238. Also, the z-score is -1.44 (inactive) in [4] and -3.22 in [12].
